Rows were chosen to be rich in hits. Some 5.5% of all compounds tested hit in one or more screens of this group.
ELG1 repair inh: ELG1-dependent DNA repair inhibition; HEK293T ELG1-luciferase reporter, luminescence, 16 h; DNA damage induced by 5-fluorouridine; 330,000 tested, 2.3% active; Potency, µM (top dose mostly 46.1 µM), for the others: top-dose activity change, negative = inhibition, usual class: inhibitors; AID 504467; further: potency means the concentration at half of the fitted maximal effect; nearly all actives have a fitted effect of over 55% in size
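DMSO vehicle served as the neutral condition. Each well held 2,000 cells given 5-fluorouridine plus compound; after 16 hr at 37 °C/5% CO2, ONE-Glo was added and luciferase measured 30 min later.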
FBPA coupling cs: coupling enzyme interference in Giardia aldolase counter-screen | coupling enzyme system counterscreen, AmpLite Red fluorescence | 290,000 tested, 0.67% active | activity change, negative = inhibition, % at 58.2 µM, hits read low; in the data active means activity change below about -30%
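Counterscreen of the coupled detection system alone, without aldolase: glyceraldehyde-3-phosphate coupling enzymes plus AmpLite Red readout. Compounds at 57.5 uM final, 10 min RT preincubation, 20 min RT reaction, fluorescence 525/598 nm.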
Sfp PPTase inh: inhibitors of Bacillus subtilis Sfp phosphopantetheinyl transferase. Biochemical Sfp PPTase activity, qHTS. Potency, µM, inactives show largest response in the series, negative = inhibition, hits mostly inhibitors. 310,000 tested, 3.5% active. AID 1490;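 further: the enzyme is Sfp with the accession as filed and its product quenches rhodamine fluorescence; potency means the concentration at half of the fitted maximal effect; 0% = enzyme reaction without inhibitor and -100% = no enzyme wells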
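Step 1, compound plus 15 nM Sfp-PPTase, 15 min, room temperature. Step 2, add rhodamine-CoA (5 uM) and BHQ-2-YbbR (12.5 uM). Step 3, read 525/598 nm fluorescence at 0 and 30 min.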
Giardia kill: Giardia lamblia killing; Giardia lamblia trophozoite viability; activity change, % at 7.66 µM, hits read low; AID 540267; 340,000 tested, 0.15% active; in the data active means activity change below about -80%; inconclusive means between about -30% and that limit;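 further: parasites exposed to compound for two days anaerobically before the ATP read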
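Luminescent ATP signal served as the viability read-out, measured 15-30 min after adding ATP detection reagent to trophozoites that had been incubated with compounds for 48 hrs at 37 deg C anaerobically at 100 cells/well.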
The depositor's hits bear a star; ? = inconclusive; / = no result shown. Unless noted, the call rests on the fitted dose curve; in most records, active means well fitted curve in the direction sought with a large enough effect; inconclusive means small, poorly fitted or top-dose-only effect, or another doubt; inactive means no such curve, though single readings can be large; an effect the other way counts as inactive or inconclusive. Unless noted, on the % scale 0 is the no-effect control and ±100 the full control effect.

SMILES	ELG1 repair inh	FBPA coupling cs	Sfp PPTase inh	Giardia kill
CCOc1ccccc1C1CC(=O)NC(SCC)=C1C#N (configuration not stated)	-1.0%	2.1	-1.3%	-0.5
COc1ccc(CC(=O)Oc2ccc(C(C)C)cc2)cc1S(=O)(=O)N1CCOCC1	13.1%	/	/	7.8
C#CCOCCOCCOCCNc1nc(N2CCN(C(=O)CCCCCCCCCCNC(=O)[C@@H](CCC(=O)O)n3cc(CCCCCN)nn3)CC2)nc(N2CCN(C(=O)CCCCCCCCCCNC(=O)[C@H](CCCCN)n3cc(C[C@@H](C)CC)nn3)CC2)n1	3.16µM*	/	/	-27.3
O=C(CBr)c1ccc([N+](=O)[O-])c(CS(=O)(=O)c2ccc(Cl)cc2)c1	?	0.9	56.2µM*	-24.7
Cc1ccc(S(=O)(=O)C/N=C(/NC(=S)N(c2ccccc2)c2ccccc2)c2ccccc2)cc1	?	-2.3	31.6µM*	-9.8
Cc1c(C(=O)N2CCN(S(=O)(=O)c3cccs3)CC2)oc2ccc(F)cc12	5.17µM*	/	/	-8.7
Clc1ccc(-c2csc(NNC3=NCCCCC3)n2)cc1	?	-2.2	56.2µM*	15.2
CCCCSc1nc(O)c(C2OC(=O)c3c2ccc(OC)c3OC)c(=O)n1-c1ccccc1 (configuration not stated)	6.0%	17.8	79.4µM*	2.3
CCOC(=O)c1sc2nc(CC(=O)OC)nc(NCc3ccc(F)cc3)c2c1C	?	/	15.4%	35.6
NS(=O)(=O)c1ccc(N2N=C(c3ccccc3)CC2c2cccc(F)c2)cc1 (configuration not stated)	?	0.9	1.8%	-18.3
C=CC[C@@H](CC(=O)N[C@@H](CO)Cc1ccccc1)C(=O)N[C@@H](COC(=O)[C@@H](CC=C)Cc1ccc(F)cc1)Cc1c[nH]c2ccccc12	0.8%	/	/	0.3
CC(=C1C(=O)c2ccccc2C1=O)N1CCN(C/C=C/c2ccccc2)CC1	2.9%	-1.0	56.2µM*	-11.5
CCCC(=O)C1=C(O)C(c2cccc(Oc3ccccc3)c2)CCC1=O (configuration not stated)	18.3µM*	11.4	17.1%	24.1
O=C(C[C@H]1C/C=C\CC[C@H](Cc2ccc(F)cc2)C(=O)OC[C@H]2CCCN2C1=O)NCCO	28.3%	/	/	51.2
Cc1c(F)cccc1NS(=O)(=O)c1ccc2c(c1)c(C)cc(=O)n2C	17.4%	1.8	-8.7%	-4.6
CC1(C(=O)CSc2nc3ccccc3[nH]2)CCC(=O)O1 (configuration not stated)	23.4%	-2.1	-13.6%	-5.6
CC(C)(C)c1ccc2c(c1)OC(C(=O)N/N=C\c1ccccn1)CO2 (configuration not stated)	5.8%	-0.1	10.4%	21.1
CCOC(=O)C1=C(N)Oc2cc(O)ccc2C1c1ccc([N+](=O)[O-])cc1 (configuration not stated)	-4.1%	-12.6	25.1µM*	0.1
COc1cc(C(C)=O)ccc1OCC(O)CN1CCN(c2cc(C)cc(C)c2)CC1 (configuration not stated)	13µM*	-0.6	1.7%	-24.8
CCN(CC)c1ccc(N)cc1S(=O)(=O)Nc1ccccc1OC	9.3%	-5.2	11.2µM*	-3.0
CC(=O)c1ccc(OC2C=CC(c3ccc(Cl)cc3)OC2CO)cc1 (configuration not stated)	/	2.0	7.6%	/
O=c1ccc2ccccc2[nH]1	/	-6.9	-29.7%	/
COCc1ccc(C(=O)N2CCCC(CNC(=O)c3ccc(F)cc3)C2)o1 (configuration not stated)	0.0%	/	-23.8%	-3.9
CC(=O)Nc1ccc(N2CCCCC2)cc1	12.0%	-1.0	21.7%	-5.5
CCCCOc1cccc(/C=C(\C#N)C(=O)NC2CC2)c1	-8.8%	0.5	3.2%	-8.4
SMILES	ELG1 repair inh	FBPA coupling cs	Sfp PPTase inh	Giardia kill
CCCCCCC(O)C/C=C/CCCCCCCC(=O)O (configuration not stated)	/	/	20.4%	/
COc1ccc(NC(=O)C2CCC2)cc1S(=O)(=O)Nc1cc(C)ccc1Br	23.1µM*	/	/	4.6
O=C1OCCN1/N=C/c1ccc([N+](=O)[O-])o1	17.8%	-14.2	?	-92.2*
CSCC[C@H](N)C(=O)N[C@@H](CCCN=C(N)N)C(=O)N[C@@H](CC(C)C)C(=O)N[C@@H](Cc1ccccc1)C(=O)N[C@H](C(=O)O)C(C)C	/	0.3	-1.4%	/
NC(=O)c1ccc(N=C2C(=O)Nc3ccc([N+](=O)[O-])cc32)cc1	3.0%	-30.0*	-10.2%	-5.6
COc1ccc(O[C@H]2C=C[C@@H](c3ccccc3)O[C@H]2COC(=O)CC/C(C)=N\OC[C@@H](O)[C@H]2O[C@H]3OC(C)(C)O[C@H]3[C@@H]2O)cc1	/	0.6	15.7%	/
Cc1ccc(CNc2ccc3nnc(-c4ccccc4)n3n2)cc1	2.7%	-2.6	-3.9%	-1.2
COc1cccc(NC(=O)c2ccc(CN3CCc4ccccc4C3)cc2)c1	?	1.7	7.2%	-5.8
Cc1cc(C(=O)OCC(=O)NC2(C#N)CCCCC2)c(C)o1	11.6%	/	/	-20.9
CCOC(=O)C1C(=O)NC(SCC(N)=O)=C(C#N)C1c1ccccc1OCC (configuration not stated)	-16.4%	2.6	15.8µM*	-19.8
CN(C)/[N+]([O-])=N/Oc1cc(ON=[N+]([O-])N2CCN(c3ncccn3)CC2)c([N+](=O)[O-])cc1[N+](=O)[O-]	/	-2.3	50.1µM*	-4.0
Cc1c(NC(=O)Nc2cccc(C(F)(F)F)c2)c(=O)n(-c2ccccc2)n1C	3.0%	/	18.4%	-6.8
CS(=O)(=O)c1ccc(-c2sc3cc4c(cc3c2C(=O)NN2CCOCC2)OCO4)cc1	3.8%	/	/	11.0
Cc1ccc2nc3c(cc2c1)c(NC(=O)c1ccccn1)nn3CC(C)C	23.1µM*	-4.5	?	3.3
CCOc1ccc(N2CC(C(=O)Nc3cc(S(=O)(=O)N4CCCCC4)ccc3C)CC2=O)cc1 (configuration not stated)	-20.8%	/	/	59.1
CCc1ccc(CN2CCCC(C(=O)Nc3ccccc3-c3ccc(OC)cc3)C2)o1 (configuration not stated)	0.8%	/	-4.3%	29.1
O=C(OCC(=O)N(CCc1ccccc1)Cc1ccccc1)c1ccccc1NCCO	-4.7%	/	-2.2%	2.3
Cc1cc(C)c(NC(=O)CSc2ccc(-c3cccnc3)nn2)c(C)c1	-16.1%	-3.4	56.2µM*	-9.1
CCn1c(CNc2nc(-c3ccccc3)cs2)nnc1SCC(=O)NCc1ccco1	-4.2%	-1.5	56.2µM*	-5.8
O=C(NC1=NCCS1)c1cc(-c2cccc(Br)c2)nc2ccccc12	?	-0.9	-15.6%	29.8
O=C(CNc1ccccc1)N/N=C/c1ccc([N+](=O)[O-])o1	?	0.9	0.0%	-104.5*
C[C@H]1CN([C@@H](C)CO)C(=O)c2cc(NC(=O)C3CCCCC3)ccc2O[C@H]1CN(C)C(=O)Nc1ccc2c(c1)OCO2	1.3µM*	/	/	-3.3
Cc1ccc(C(=O)c2coc3ccc(O)cc23)cc1	?	-4.2	1.5%	-9.9
CC(C)[C@H]1c2ccc(F)cc2CC[C@@]1(CCN(C)CCCc1nc2ccccc2[nH]1)OC(=O)C1CC1	/	-9.1	44.7µM*	/
Cc1cccc(CC(=O)NCCN2CCCCC2)c1	?	0.4	8.1%	-20.6
SMILES	ELG1 repair inh	FBPA coupling cs	Sfp PPTase inh	Giardia kill
O=C(O)CCCN(Cc1cccc(Br)c1)S(=O)(=O)c1ccc(Br)cc1	?	17.4	79.4µM*	-7.6
CCSC1(SCC)N=C(N)C2(C#N)C(c3ccc(OC)c(OC)c3OC)C12C#N (configuration not stated)	14.6µM*	-8.0	-48.7%	-7.3
Cc1nc(N2CCOCC2)c2nc(-c3ccccc3)n(CCCN(C)C)c2n1	/	2.0	35.3%	/
O=C(Cn1cnc2sc(-c3ccccc3)cc2c1=O)NCc1ccco1	0.2%	3.1	31.6µM*	30.3
C#CCN(Cc1ccco1)C(=O)c1ccc(OC2CCN(Cc3ccccn3)CC2)cc1	/	/	/	13.7
Cn1cnc([N+](=O)[O-])c1SCC(=O)NN	3.9%	-1.7	56.2µM*	6.2

Screening results deposited in PubChem by National Center for Advancing Translational Sciences (NCATS).
